High-throughput results: PubChem, National Center for Advancing Translational Sciences (NCATS)
A selection: hits, their analogues and other compounds. The true share with any hit is near 1.1%.
p53 reactivator – mutant p53 re-activation in reporter cells. actives 0.063% (n = 320,000). H1299 p53-A138V BP100-luciferase reporter, luminescence, 24 h. Potency, µM (doses to about 92.2 µM), actives largely listed as activators. AID 504706; note: nearly all actives have a fitted effect of over 45% in size
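p53-null H1299 cells stably carrying temperature-sensitive p53-A138V and a BP100-luciferase reporter were pinned with compounds (4-point, 1:5 series) and held 24 hrs at 37 deg C. Luminescence was read 10 min after detection reagent.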
RGS4 inh – human RGS4 inhibition; P49798; Transcreener GDP fluorescence polarization, RGS4-accelerated GTP hydrolysis; Potency, µM (series often up to 114 µM), actives largely listed as inhibitors; actives 0.039% (n = 390,000); AID 504845; note: nearly all actives have a fitted effect of over 75% in size
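MLSMR compounds (23 nl, pin-transferred) preincubated 10 min at room temperature with a 500nM (2x) first reagent, then RGS4 at 900nM (2x) plus Transcreener GDP mix added; fluorescence polarization (620/688 nm) read before and after 90 min at 30 °C.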
BRCA1 expr act – increases BRCA1 expression | MCF7-BRCA1-FFLuc reporter, luminescence, 48 h; response scale: scaled: vehicle 0%, 10 µM genistein 100% | Potency, µM (doses to about 46.1 µM), usual class: activators | actives 1.1% (n = 380,000) | AID 624202; note: nearly all actives have a fitted effect of over 80% in size
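Reporter cells (MCF7, BRCA1 promoter-firefly luciferase) received library compounds across a concentration series for 48 h. End-point luminescence was measured and concentration-effect curves derived after normalization.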
LDHA block – inhibitors of human lactate dehydrogenase A; P00338; purified LDHA, NADH/diaphorase-resazurin fluorescence; hits give low values; activity change, % (values are at about 110 or 230 µM); actives 0.15% (n = 480,000); AID 1347041; in the data active = activity change below about -30%; inconclusive = mostly about -25% to -30%
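Enzyme activity of human lactate dehydrogenase 5 (2 nM; 0.06 mM NADH, 0.2 mM pyruvate, 5 min, RT) is measured via a resazurin/diaphorase fluorescence readout of residual NADH.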
PTHR1 agonist – PTHR1 (human) receptor agonism. Potency, µM (doses to about 115 µM), actives largely listed as activators. Q03431. actives 0.075% (n = 410,000). AID 743266. HEK293 GP2 PTHR1 cells, GloSensor cAMP luminescence, 1 h; note: nearly all actives have a fitted effect of over 55% in size
Target sequence (Q03431 whole entry, looked up): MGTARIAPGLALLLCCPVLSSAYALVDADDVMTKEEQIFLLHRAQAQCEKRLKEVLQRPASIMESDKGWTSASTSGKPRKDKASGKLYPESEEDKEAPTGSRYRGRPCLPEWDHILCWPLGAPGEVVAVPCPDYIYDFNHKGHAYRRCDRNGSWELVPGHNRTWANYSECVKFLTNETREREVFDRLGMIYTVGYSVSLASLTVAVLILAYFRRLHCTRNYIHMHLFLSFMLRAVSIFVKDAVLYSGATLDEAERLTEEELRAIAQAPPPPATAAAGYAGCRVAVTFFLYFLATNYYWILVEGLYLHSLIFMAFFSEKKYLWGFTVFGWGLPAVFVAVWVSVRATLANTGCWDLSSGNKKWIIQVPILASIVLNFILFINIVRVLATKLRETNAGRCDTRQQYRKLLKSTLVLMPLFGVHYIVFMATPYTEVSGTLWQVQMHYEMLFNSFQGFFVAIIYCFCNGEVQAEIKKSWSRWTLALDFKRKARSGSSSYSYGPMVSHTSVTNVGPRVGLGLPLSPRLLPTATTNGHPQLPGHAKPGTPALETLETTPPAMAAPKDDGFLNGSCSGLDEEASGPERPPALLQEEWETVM
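HEK-293-derived GP2 cells expressing PTHR1 and a GloSensor cAMP reporter, 3,000/well, plated overnight, given luciferin plus IBMX (each 0.5 mM as added) for 1 h at 37 °C, then compound for 1 h at 37 °C. Luminescence was read after 15 min at room temperature.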
A number is an active result; n = inactive; u = inconclusive; x = not tested or not shown; [ ] = another dose, or the depositor's remark. Unless noted, calls come from the whole dose curve; as a rule, active = well fitted curve in the direction sought with a large enough effect; inconclusive = small, poorly fitted or top-dose-only effect, or another doubt; inactive = no such curve, though single readings can be large; an effect the other way counts as inactive or inconclusive.

SMILES	p53 reactivator	RGS4 inh	BRCA1 expr act	LDHA block	PTHR1 agonist
CCC(C)NC(=O)CSc1ncnc2ccccc12 (configuration not stated)	x	x	x	n	x
FC(F)(F)c1ccc(C=Nc2cccc3ccccc23)cc1	x	x	x	n	x
Nc1nc2ccc(C(=O)Nc3ccccc3)cc2s1	u	n	n	n	3.98µM
Cc1cccn2c(=O)cc(CSc3ccccc3NC(=O)c3ccccc3Cl)nc12	x	x	x	-32	x
COc1ccc(C(=O)/C(=C/N(C)C)S(=O)(=O)c2ccccc2)cc1	n	n	3.2µM	n	n
O=C(N/N=C/c1ccccc1Cl)c1ccc(F)cc1	n	n	u	n	n
c1ccc2[nH]c(CCCc3nc4ccccc4[nH]3)nc2c1	x	n	n	n	n
N#C/C(=C/c1ccc(N2CCCCC2)cc1)c1cccc(F)c1	u	n	7.9µM	n	n
Cc1ccc(NC(=O)c2ccc(OC(=O)C(C)Oc3ccc(Cl)cc3C)cc2)cc1 (configuration not stated)	u	n	5µM	n	n
O=C(Nc1nnc(Cc2ccccc2)s1)c1cccs1	u	n	u	n	n
CCN1CCN(Cc2cccc(Oc3ccc(Cl)cc3)c2)CC1	n	n	n	n	n
C=CCn1cccc(C(=O)Nc2ccc(C)c(C)c2)c1=O	n	n	3.2µM	n	n
CN1CCCC1CCNc1ccc2c(=O)c3ccccc3oc2c1 (configuration not stated)	n	n	13µM	n	n
COC(=O)C1=C(C)NC(=O)/C1=C\c1cc(C)n(-c2ccccc2)c1C	n	n	7.1µM	n	n
CC(C=NNC(=O)C(=O)NN=CC(C)=Cc1ccccc1)=Cc1ccccc1	x	n	n	n	n
CCN(CCn1cccn1)C(=O)CCc1nnc(CCCc2ccccc2)o1	n	n	13µM	n	n
O=C1c2ccccc2C(=O)N1CSc1nnc(Nc2ccccc2F)s1	n	n	n	n	n
CC(C)c1ccc(NC(=O)COc2ccccc2)cc1	u	n	u	n	n
CCCNc1c(NC(=O)COc2ccccc2C)c(=O)oc2ccccc12	x	x	x	n	x
COCC(=O)n1nc(-c2ccc(C)cc2)nc1NCc1ccc(F)cc1	n	n	10µM	n	n
Nn1c(Cc2ccccc2)nc2ccccc2c1=O	x	n	n	n	n
C=C(C)CN(CC)C(=O)CCc1nnc(CCCc2ccccc2)o1	n	n	u	n	n
CCOc1ccc2[nH]cc(S(=O)(=O)c3ccc(C)cc3)c(=O)c2c1	n	n	n	n	n
COC(=O)CCNC(=O)c1ccc(C(C)(C)C)cc1	x	x	x	n	x
Cc1ccc(NC(=S)N2CCCCCC2)cc1	n	n	13µM	n	n
SMILES	p53 reactivator	RGS4 inh	BRCA1 expr act	LDHA block	PTHR1 agonist
CCn1c2ccccc2c2cc(/C=C3/C=Cc4ccccc43)ccc21	x	x	n	-55	x
CN(Cc1ccccc1)C(=O)COC(=O)c1c[nH]c2ccccc12	x	x	10µM	n	n
O=C(COc1ccc2ccccc2c1)N1CCCC1	n	n	11µM	n	n
CC(C)n1nnnc1SCCS(=O)(=O)c1cc(Cl)ccc1Cl	x	x	x	n	x
CCN1C(=O)/C(=C/C=C2\C=CN(CC)c3ccccc32)SC1=S	u	n	6.3µM	n	n
Cc1ccc(SCc2nc3ccccc3[nH]2)cc1	n	n	3.5µM	n	n
CCOc1ccc(N(CC(=O)Nc2ccc(OC)cc2)S(C)(=O)=O)cc1	u	n	u	n	n
O=C(Nc1scc(-c2ccc(F)cc2)c1C(=O)O)c1ccco1	n	n	n	n	n
NC(=O)c1ccsc1NC(=O)COC(=O)c1c(F)cccc1F	x	x	x	n	x
CC(=O)Nc1ccc2c(c1)nc(CCNC(=O)c1ccco1)n2C	n	n	n	n	n
Cc1ccc(NC(=O)CCc2c(C)nn(-c3ccc(N4CCCCC4)nn3)c2C)cc1	n	n[11.4 µM]	4µM	n	n
O=C(CCN1CCC(c2ccccc2)C1)c1cccs1 (configuration not stated)	n	n	n	n	u
Fc1ccc2[nH]c3c(NCCN4CCOCC4)ncnc3c2c1	n	n	n	-35	n
Cc1ccc(C)c(CSc2nnc(-c3ccccn3)n2N)c1	n	n	n	n	n
O=C(Nc1ccc(Br)cc1)N1CCCCCC1	n	n	n	n	n
CC1(C)CC(=O)C2=C(C1)Nc1cc3c(cc1C2c1ccc(OCC(=O)O)cc1)OCO3 (configuration not stated)	x	x	x	n	x
O=C(Cc1ccccc1)Nc1ccc(N2CCCC2)cc1	n	u	n	n	n
CN(c1ccc(C(=O)COC(=O)C2CC2)cc1)S(C)(=O)=O	35µM	n	n	n	n
O=C1c2ccccc2NC(c2ccccn2)N1c1ccc(Cl)cc1 (configuration not stated)	n	n	11µM	n	n
